# According to PubChem BioAssay AID449739 (Vanderbilt High Throughput Screening Facility, 2010):
# In all, about 100,000 compounds went through this assay and about 4,200 (4.2%) were called active.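 How the source made its calls: active means single-dose well whose peak fluorescence ratio is a statistical outlier from its plate by either plate-standardised score or position-corrected B-score; inactive means the rest.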 Only a selection was taken, and actives are over-represented in it overall.
# Target: Voltage-dependent T-type calcium channel subunit alpha-1H (Homo sapiens) (UniProt O95180)
# Sequence (O95180 whole entry, looked up): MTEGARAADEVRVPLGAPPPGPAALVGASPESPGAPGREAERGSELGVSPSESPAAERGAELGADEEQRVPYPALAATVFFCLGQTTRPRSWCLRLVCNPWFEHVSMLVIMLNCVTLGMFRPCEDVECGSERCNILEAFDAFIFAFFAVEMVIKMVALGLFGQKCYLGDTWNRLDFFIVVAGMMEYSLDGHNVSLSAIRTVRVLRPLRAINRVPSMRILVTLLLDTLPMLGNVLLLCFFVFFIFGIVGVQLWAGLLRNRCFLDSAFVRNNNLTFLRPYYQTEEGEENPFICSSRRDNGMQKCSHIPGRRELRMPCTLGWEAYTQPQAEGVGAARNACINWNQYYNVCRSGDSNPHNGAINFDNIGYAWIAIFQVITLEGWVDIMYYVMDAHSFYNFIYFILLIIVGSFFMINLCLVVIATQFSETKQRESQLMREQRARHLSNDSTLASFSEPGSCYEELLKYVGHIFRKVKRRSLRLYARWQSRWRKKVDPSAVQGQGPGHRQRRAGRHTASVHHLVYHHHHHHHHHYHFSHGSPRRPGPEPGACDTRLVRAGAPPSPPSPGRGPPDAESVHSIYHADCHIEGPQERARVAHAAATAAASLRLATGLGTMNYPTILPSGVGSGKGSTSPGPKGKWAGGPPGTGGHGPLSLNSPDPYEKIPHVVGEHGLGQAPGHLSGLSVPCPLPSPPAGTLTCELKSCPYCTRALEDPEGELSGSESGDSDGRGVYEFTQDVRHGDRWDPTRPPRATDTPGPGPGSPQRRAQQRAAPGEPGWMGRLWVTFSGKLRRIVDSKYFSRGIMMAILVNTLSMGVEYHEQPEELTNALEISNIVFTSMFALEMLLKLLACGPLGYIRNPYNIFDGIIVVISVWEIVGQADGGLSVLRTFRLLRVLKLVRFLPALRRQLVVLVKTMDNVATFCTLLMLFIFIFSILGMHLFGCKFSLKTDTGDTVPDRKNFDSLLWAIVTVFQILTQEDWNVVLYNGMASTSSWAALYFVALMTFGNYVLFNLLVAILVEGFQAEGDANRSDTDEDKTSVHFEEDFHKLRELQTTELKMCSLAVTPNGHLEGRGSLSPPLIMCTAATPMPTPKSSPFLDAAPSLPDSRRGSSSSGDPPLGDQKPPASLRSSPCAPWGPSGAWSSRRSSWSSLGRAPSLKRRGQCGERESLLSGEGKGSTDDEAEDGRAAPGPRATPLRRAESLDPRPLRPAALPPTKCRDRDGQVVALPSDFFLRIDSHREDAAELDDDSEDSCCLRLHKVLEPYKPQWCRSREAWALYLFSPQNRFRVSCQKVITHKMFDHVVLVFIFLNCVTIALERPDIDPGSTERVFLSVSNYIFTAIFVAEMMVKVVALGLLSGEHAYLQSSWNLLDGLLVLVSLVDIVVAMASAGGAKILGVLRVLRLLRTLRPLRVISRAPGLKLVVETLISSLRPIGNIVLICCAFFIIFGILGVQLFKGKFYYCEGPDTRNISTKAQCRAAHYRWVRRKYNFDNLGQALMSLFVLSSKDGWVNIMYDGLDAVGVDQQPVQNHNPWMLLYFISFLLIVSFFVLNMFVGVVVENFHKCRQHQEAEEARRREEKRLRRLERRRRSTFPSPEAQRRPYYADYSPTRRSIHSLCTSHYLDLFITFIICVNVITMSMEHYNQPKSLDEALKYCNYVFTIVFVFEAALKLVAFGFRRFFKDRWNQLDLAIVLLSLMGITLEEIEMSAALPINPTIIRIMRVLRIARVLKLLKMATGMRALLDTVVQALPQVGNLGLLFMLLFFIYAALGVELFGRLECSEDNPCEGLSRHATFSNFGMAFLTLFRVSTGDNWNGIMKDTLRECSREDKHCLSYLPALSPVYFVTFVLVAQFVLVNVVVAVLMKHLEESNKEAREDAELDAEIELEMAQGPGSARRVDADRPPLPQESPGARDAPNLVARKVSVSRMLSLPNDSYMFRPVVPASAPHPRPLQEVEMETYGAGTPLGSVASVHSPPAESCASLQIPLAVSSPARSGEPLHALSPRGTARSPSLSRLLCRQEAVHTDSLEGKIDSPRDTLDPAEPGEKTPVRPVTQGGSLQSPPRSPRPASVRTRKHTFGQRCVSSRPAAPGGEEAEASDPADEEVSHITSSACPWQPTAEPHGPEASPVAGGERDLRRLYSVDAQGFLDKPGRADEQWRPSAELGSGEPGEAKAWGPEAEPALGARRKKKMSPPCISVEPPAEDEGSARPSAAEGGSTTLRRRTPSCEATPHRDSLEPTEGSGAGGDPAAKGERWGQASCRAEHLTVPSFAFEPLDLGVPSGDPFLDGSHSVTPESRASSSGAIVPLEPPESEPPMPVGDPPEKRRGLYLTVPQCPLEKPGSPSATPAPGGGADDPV
# Experiment: Cav3.2 calcium influx blockers – cell-based, Fluo-4 calcium fluorescence, FDSS, MLSMR library, primary screen (AID 449739)
# Settings: Cav3.2-expressing cells, at 10 µM, active compounds read low
row,SMILES,B-score
1,COc1ccc(CCNC(=O)c2ccco2)cc1,0.807 (inactive)
2,C=CCn1c(SCC(=O)NCc2ccccc2)nnc1-c1cc(Br)ccc1O,-6.89 (active)
3,O=C(Cc1ccc2c(c1)CCCC2)Nc1ccccc1Cl,-0.144 (inactive)
4,Cc1cc(NC(=O)CCC(=O)N(CC(=O)NCC2CCCO2)c2ccccc2C)no1 (stereo not drawn),0.22 (inactive)
5,COc1ccc(-c2nn(-c3ccccc3)cc2C(=O)Nc2nccs2)cc1OC,-3.24 (inactive)
6,Cc1nnc(SCC(=O)N2CCN(c3ccccc3)CC2)n1-c1ccccc1,0.663 (inactive)
7,COc1cc(C(=O)N2CCN(C/C=C/c3ccccc3)CC2)cc(OC)c1C,-0.741 (inactive)
8,COC(=O)C1=C(Nc2ccc(C)cc2)C=C(C)C(C(=O)OC)C1c1ccc(F)cc1 (stereo not drawn),-5.1 (active)
9,O=C(CSc1nnc(-c2cccnc2)n1CCc1ccccc1)NCc1ccccc1,0.107 (inactive)
10,CSc1cc(C)n(-c2ccccc2C)c(=S)c1C(C)=O,0.0764 (inactive)
11,CCOC(=O)C1CCCN(C(=O)CN(c2ccc(OC)cc2)S(=O)(=O)c2c(C)noc2C)C1 (stereo not drawn),0.012 (inactive)
12,O=C(NCCCCc1ccccc1)C1CC(c2ccc([N+](=O)[O-])cc2)=NO1 (stereo not drawn),-2.65 (inactive)
13,O=C(Nc1ccn(Cc2ccc(F)cc2)n1)c1ccncc1,0.582 (inactive)
14,COc1ccc(C2/C=C\CN(CC(C)C)CC(=O)N2Cc2ccc(F)cc2)cc1 (stereo not drawn),-0.399 (inactive)
15,COc1ccccc1C1=CC(=O)CCC1,1.41 (inactive)
16,COc1cc(OC)cc(C(=O)NC2CCN(C(=O)N3c4ccccc4Sc4ccccc43)CC2)c1,-3.52 (active)
17,CC(C)NC(=O)NCCCCCCS(C)=O (stereo not drawn),0.449 (inactive)
18,Cc1cccc2cc(C#N)c(N3CCCC3)nc12,-0.395 (inactive)
19,CC1=NN(C(=O)c2ccccc2Br)C(O)(c2cccnc2)C1 (stereo not drawn),0.377 (inactive)
20,Cc1cc(C(=O)CSc2nc(N)cc(=O)[nH]2)c(C)n1CCc1ccc(Cl)cc1,0.737 (inactive)
21,O=C(CN1CCCCC1)N1c2ccccc2Sc2ccc(C(F)(F)F)cc21,-2.51 (inactive)
22,COc1cc(OC)c2ccc(=O)oc2c1C(CCN1CCN(c2ccccc2)CC1)c1ccc2c(c1)OCO2 (stereo not drawn),-0.318 (inactive)

row,SMILES,B-score
1,N#CCc1c(C#N)c(N)nc(N2CCCC2)c1C#N,0.949 (inactive)
2,N#Cc1nc(Cc2cccc3ccccc23)oc1NCc1ccc2c(c1)OCO2,-7.29 (active)
3,C#CCOCCOCCOCCNc1nc(N2CCN(C(=O)C([C@@H](C)CC)n3cc(C(N)COC(=O)C(F)(F)F)nn3)CC2)nc(N2CCN(C(=O)[C@H](Cc3ccc(O)cc3)n3cc(C(N)[C@H](C)CC)nn3)CC2)n1 (stereo partly drawn),0.00651 (inactive)
4,CCCOc1ccc(N2C(=O)CC(N(CCc3ccc(S(N)(=O)=O)cc3)C(C)=O)C2=O)cc1 (stereo not drawn),-0.148 (inactive)
5,O=C(CCCn1c(=O)[nH]c2cc(Cl)ccc2c1=O)NCCN1CCN(c2ccccc2)CC1,0.27 (inactive)
6,COc1ccc(NC(=O)CSc2nc(N)c(-c3ccccc3)c(=O)[nH]2)cc1,0.0212 (inactive)
7,O=C(NCc1cc(C(F)(F)F)cc(C(F)(F)F)c1)C1CC(c2cccc(F)c2)=NO1 (stereo not drawn),-0.916 (inactive)
8,Cc1nn2c(c1-c1ccccc1)N=C(c1ccco1)CC2c1ccccc1 (stereo not drawn),-4.41 (active)
9,Cc1ccc(C(=O)N/C(=C/C=C/c2ccccc2)C(=O)NCc2ccco2)cc1,-4.77 (active)
10,COc1cccc2c1OCC(C(=O)NCc1ccc(Cl)cc1Cl)=C2,-1.48 (inactive)
11,COc1ccc(N2CCN(C(=O)c3ccc4c(Cl)c5c(nc4c3)CCCC5)CC2)cc1,-0.0196 (inactive)
12,COC(=O)CN(C(=S)Nc1ccc(Cl)cc1)C1CC(=O)N(c2ccc(OC)cc2)C1=O (stereo not drawn),-0.0552 (inactive)
13,COc1ccc(C(=O)CN(C(=O)c2ccc(Cl)cc2)N2C(=O)c3ccccc3C2=O)cc1,-1.99 (inactive)
14,O=C(CCCOc1ccccc1)NCc1ccco1,-0.629 (inactive)
15,Cc1cccc(C(=O)Nc2ccc(C(=O)/C=C/c3cccs3)cc2)c1,-1.78 (inactive)
16,CC1=NN(C(=O)Cc2ccc(C)cc2)C(O)(c2cccnc2)C1 (stereo not drawn),0.437 (inactive)
17,O=C1N=C(N2CCCC2)S/C1=C\c1cccc(Br)c1,0.36 (inactive)
18,O=C(c1cccc2ccccc12)N1CCN(c2ccccc2F)CC1,-2.56 (inactive)
19,O=C(Nc1ccc(Oc2ccccc2)cc1)c1ccco1,-0.246 (inactive)
20,O=C(Nc1ccccc1)OCc1cn(-c2ccc(Cl)cc2)nn1,-0.643 (inactive)
21,C#CCOCCOCCOCCNc1nc(N2CCN(C(=O)[C@H](C(C)C)n3cc(CCO)nn3)CC2)nc(N2CCN(C(=O)[C@H]([C@@H](C)CC)n3cc(CCCN=C(N)N)nn3)CC2)n1,0.0921 (inactive)
22,COc1ccc(NC(=O)CC2COc3ccccc3O2)c(OC)c1 (stereo not drawn),-0.874 (inactive)

row,SMILES,B-score
1,COC(=O)c1cn(CC(=O)NCc2cccs2)c2ccccc12,-0.599 (inactive)
2,O=C(c1ccccc1Oc1ccccc1)N1CCN(c2ccc(F)cc2)CC1,-4.99 (active)
3,CCCc1[nH]nc2c1C(c1ccc(OC)c(Cn3nc(C)c(Br)c3C)c1)C(C#N)=C(N)O2 (stereo not drawn),-0.964 (inactive)
4,COc1ccc(-c2n[nH]c(C)c2-c2ccc(OC)c(OC)c2)c(O)c1,-1.02 (inactive)
5,O=C(NCc1ccco1)c1cc2sccc2n1Cc1ccc(F)cc1,-5.53 (active)
6,NCCCC[C@@H]1NC(=O)[C@H](CCC(=O)O)NC(=O)c2cc([N+](=O)[O-])cc(I)c2NCC[C@@H](C(N)=O)NC1=O,0.612 (inactive)
7,O=C(Cc1ncc(C(F)(F)F)cc1Cl)Nc1cccc(Br)c1,-4.67 (active)
8,CCCCCCc1cc2cc(-c3nnc(-c4ccccc4)o3)c(=O)oc2cc1O,-8.89 (active)
9,Nc1ccccc1SCc1cc([N+](=O)[O-])cc2c1OCOC2,-4.25 (active)
10,CC(=O)N[C@H]1[C@H]([C@H](O)[C@H](O)CO)OC(C(=O)O)=C[C@@H]1O,0.744 (inactive)
11,COc1cccc(-c2nnc(SCCOc3ccc4c(C)cc(=O)oc4c3)o2)c1,1.22 (inactive)
12,COC(=O)c1sccc1N/N=C(\C)c1ccc(F)c(Cl)c1,-0.109 (inactive)
13,CCn1c(CNc2ccc(OC)cc2)nnc1SCC(=O)c1ccc(OC)cc1,0.231 (inactive)
14,Cc1cc(-c2cccs2)nc(-n2cccc2)n1,0.352 (inactive)
15,O=C(NCCCN1CCOCC1)c1cc2c(s1)CCC2,0.565 (inactive)
16,Cc1cc2cc3c(N)[nH]nc3nc2cc1C,0.083 (inactive)
17,Cc1ccc(/C=N/NC(=O)C2=NNC(c3ccccc3)(c3ccccc3)C2)c(O)c1,-6.92 (active)
18,C[C@H]1CC[C@]2(O[C@@H](CCO)C[C@@H](O)[C@@H]2O)O1,-0.0046 (inactive)
19,O=C(c1ccccc1)N1CCN(C(=O)N2CCCCC2)CC1,1.15 (inactive)
20,O=C(NCCCCCCCCCNC(=O)C(F)(F)F)C(F)(F)F,-0.288 (inactive)
21,COc1ccccc1-c1nnc(SCC(=O)N2CC(C)CC(C)C2)o1 (stereo not drawn),0.0644 (inactive)
22,O=C(NC1=NCCS1)[C@H](Cc1ccccc1)N1C(=O)c2ccccc2C1=O,-0.0971 (inactive)

row,SMILES,B-score
1,COC(C[C@@H]1O[C@@H]1C(=O)[C@H](C)OCc1ccccc1)OC,-0.00689 (inactive)
2,COc1ccccc1N1CCN(Cc2ccc(OC)c3ccccc23)CC1,-1.06 (inactive)
3,O=C(COC(=O)C12CC3CC(CC(C3)C1)C2)NCc1ccco1,-0.704 (inactive)
4,CC1(OC(=O)C2CCCC2)C(=O)C=C2C=C(c3ccc(C#N)cc3)OC=C2C1=O (stereo not drawn),-0.314 (inactive)
5,CCOc1ccc2c(c1)cc(CN(C(=O)CC)C1CCCCC1)c1nnnn12,-4.82 (active)
6,CCCc1nc2ccccc2c(=O)n1NC(=O)c1c(O)c2ccccc2[nH]c1=O,-3.3 (active)
7,CC(=O)C1=C(C)NC(C)=C(C(C)=O)C1c1cn(-c2ccccc2)nc1-c1cccs1,-3.89 (active)
8,Cc1ccccc1OC/C(O)=C(\C#N)c1nc2ccccc2[nH]1,-0.71 (inactive)
9,O=C(Nc1cccc2ncccc12)c1ccc(-c2ccc(Cl)cc2Cl)o1,-0.641 (inactive)
10,COc1cccc(N(CC(=O)Nc2cccc(N(C)S(C)(=O)=O)c2)S(C)(=O)=O)c1,-1.19 (inactive)
11,Fc1ccc(CSc2nnc(-c3cc4c(s3)-c3ccccc3CC4)o2)cc1,-3.39 (active)
12,Cc1ccc(-c2csc(NC(=O)c3cccs3)n2)cc1,-1.5 (inactive)
13,CC(C)C(OC(=O)c1cccs1)C(=O)NC1CCCCC1 (stereo not drawn),-0.509 (inactive)
14,O=C(Nc1ccc2c(c1)OCCO2)c1ccc(Cl)c(S(=O)(=O)N2CCCCC2)c1,-1.46 (inactive)
15,N/C(=N\OC(=O)Nc1ccc(Cl)c(Cl)c1)c1ncc(C(F)(F)F)cc1Cl,-0.00792 (inactive)
16,O=S(=O)(NN=C1CCCCCCC1)c1ccc(Br)cc1,-1.71 (inactive)
17,CC(Oc1ccc2ccccc2c1)C(=O)NNC(=S)NC(=O)c1ccco1 (stereo not drawn),-7.25 (active)
18,CCOC(=O)c1sc2nc(SC)nc(-c3ccccc3)c2c1N,-0.0983 (inactive)
19,CCOc1c2ccc(C(=O)NCc3ccc(OC(F)(F)F)cc3)cc2nn1C,-1.9 (inactive)
20,COc1ccccc1NC(=S)NC(=O)C(C)C,0.35 (inactive)
21,N#Cc1ccc(-c2ccc(F)cc2)nc1Sc1ccccc1,-0.0447 (inactive)
22,O=c1oc2cc(O)ccc2cc1-c1ccc(F)cc1,-0.437 (inactive)
